ssDAF-12 act: S. stercoralis DAF-12 nuclear receptor activators, primary screen, cell-based, luminescence, HEK293, GRIP1 co-expression, lit1-tk-luc; Nuclear hormone receptor DAF-12 (Strongyloides stercoralis); HEK293 ssDAF-12/GRIP1 lit1-tk-luc reporter; % of 3 µM dafachronic acid response; activation, % at 6.8 µM; AID 652126, 2013; hit rate 1% among 370,000;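 active means activation above the mean over all tested compounds plus 3 SD, cut at about 0.9% in these data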;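 further: 0% = DMSO-only wells and 100% = 3 µM delta7-dafachronic acid wells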
hcDAF-12 act: H. contortus DAF-12 nuclear receptor activators, primary screen, cell-based, luminescence, HEK293, lit1-tk-luc reporter. HEK293 hcDAF-12 lit1-tk-luc reporter; 0% DMSO, 100% Δ7-dafachronic acid. hit rate 1.4% among 370,000. activation, % at 6.8 µM. AID 652067, 2013;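 active means activation above the mean of all tested compounds plus 3 SD, cut at about 5.5% in these data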;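 further: 100% = response to 3 µM Δ7-dafachronic acid high control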
DAX1 inh-1: DAX1 (NR0B1) inhibitors on StAR promoter, primary screen, cell-based, luminescence, SF-1 (NR5A1), full-length DAX-1. hit rate 1.1% among 370,000. AID 652010, 2013. inhibition, % at 6.8 µM. HEK293T StAR-luciferase reporter, SF-1/DAX-1 repression relief;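 active means inhibition above the mean over all tested compounds plus 3 SD, cut at about 3.6% in these data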;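 further: 0% = DAX-1 cells with DMSO and 100% = cells lacking DAX-1 with DMSO; higher inhibition means more luminescence from relief of DAX-1 repression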
DAX1 inh-2: DAX1 (NR0B1) inhibitors, primary screen, cell-based, HEK293, Gal4-DAX1, luciferase luminescence; inhibition, % at 6.75 µM; HEK293 Gal4-DAX1 luciferase reporter; hit rate 0.99% among 340,000; Nuclear receptor subfamily 0 group B member 1 (Homo sapiens), P51843;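 active means inhibition above the mean over all tested compounds plus 3 SD, cut at about 4.2% in these data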;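 further: 0% = DAX1-transfected cells with DMSO and 100% = empty-vector control cells with DMSO; inhibition shows as a rise in luminescence from relieved DAX1 repression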
Rev-erbA mod: modulators of Rev-erb alpha DNA binding, primary screen, biochemical, FITC-DNA, fluorescence polarization, uHTS | Nuclear receptor subfamily 1 group D member 1 (Homo sapiens), P20393 | Rev-erbα–FITC-DNA binding, 90 min | activity, % at 10 µM | hit rate 0.79% among 370,000 | AID 1259318, 2017;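 active means activity above about 14%, limit read from the data; passing the limit was not always enough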;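 further: 0% = DMSO wells with 35 nM protein and 100% = DMSO wells with 750 nM protein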
Target sequence (P20393 whole entry, looked up): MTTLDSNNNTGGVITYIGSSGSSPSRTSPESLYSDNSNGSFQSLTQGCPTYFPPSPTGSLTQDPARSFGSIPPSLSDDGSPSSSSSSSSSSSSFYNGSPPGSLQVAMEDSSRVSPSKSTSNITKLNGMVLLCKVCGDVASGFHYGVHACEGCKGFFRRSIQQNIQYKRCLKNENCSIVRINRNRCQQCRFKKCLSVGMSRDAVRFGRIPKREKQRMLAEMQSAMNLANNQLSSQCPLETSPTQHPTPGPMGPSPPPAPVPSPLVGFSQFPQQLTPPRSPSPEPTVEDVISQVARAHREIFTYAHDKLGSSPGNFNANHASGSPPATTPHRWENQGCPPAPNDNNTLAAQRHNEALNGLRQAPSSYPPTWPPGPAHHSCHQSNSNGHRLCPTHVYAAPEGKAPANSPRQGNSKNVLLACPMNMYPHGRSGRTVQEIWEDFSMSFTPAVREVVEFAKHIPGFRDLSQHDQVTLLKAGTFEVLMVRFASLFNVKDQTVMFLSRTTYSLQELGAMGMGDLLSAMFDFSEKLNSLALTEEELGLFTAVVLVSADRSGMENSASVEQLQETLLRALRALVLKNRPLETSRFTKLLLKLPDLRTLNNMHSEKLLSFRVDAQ
hgDAF-12 ag: H. glycines DAF-12 receptor agonists, primary screen, cell-based, luminescence, HEK293, GAL4 fusion, UAS-luciferase; Nuclear hormone receptor DAF-12 (Heterodera glycines), GAL4 fusion; activation, % at 6.8 µM; AID 687014, 2013; hit rate 1.8% among 370,000; HEK293 GAL4-hgDAF12 UAS-luciferase reporter, agonist luminescence; normalized to butyrate control;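 active means activation above a cutoff set at the mean of all screened compounds plus 3 SD, cut at about 10% in these data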;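 further: 0% = DMSO wells and 100% = sodium butyrate wells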
hgDAF12 conf: H. glycines DAF-12 receptor agonists, confirmation, cell-based, luminescence, HEK293, GAL4-LBD fusion; AID 743050, 2013; HEK293 GAL4-hgDAF12 luciferase reporter, agonist mode; percent of butyrate response; activation, % at 6.8 µM; hit rate 80% among 3,300; shares compounds with hgDAF-12 ag;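 active means mean activation over triplicate wells above the hit cutoff derived from the earlier primary screen, cut at about 11% in these data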;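 further: 0% = DMSO low control and 100% = 2 mM sodium butyrate high control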
LXR ag 2: LXR agonists, Gal4 luciferase reporter, confirmation, counter-screen for hgDAF-12 agonist project, cell-based, luminescence, HEK293, H. glycines campaign | 3,300 tested, under 10 active | AID 743051, 2013 | shares compounds with hgDAF-12 ag | activation, % at 6.8 µM | 24 h;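 active means mean activation of the triplicate above a set limit carried over from the primary screen, none filed active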
* = called active by the depositor; · = not tested or not shown. Sampled rows, rich in hits. Any-hit rate of the full collection: about 4.8%.

SMILES	ssDAF-12 act	hcDAF-12 act	DAX1 inh-1	DAX1 inh-2	Rev-erbA mod	hgDAF-12 ag	hgDAF12 conf	LXR ag 2
Cc1ccc(NC(=O)c2ccc(CSc3nnc(C)s3)cc2)cc1	0	4	2	3	2	16*	14*	1
CC(C)(C)c1ccc(C(=O)Nc2ncn[nH]2)cc1	0	4	2	1	6	14*	13*	1
CC(C)=CC([C@]12C[C@H](CO)N[C@@H]1Nc1ccccc12)S(=O)(=O)c1ccccc1 (stereo partly drawn)	0	1	·	·	-2	-3	·	·
COC(=O)[C@H](CC(C)C)N(CCc1cn(Cc2ccc(C)cc2)nn1)S(=O)(=O)c1ccc(F)cc1Br	-2	-2	0	·	-1	1	·	·
O=[N+]([O-])c1cccc(-c2ccc(C(=S)N3CCOCC3)o2)c1	0	5	3	3	13	18*	16*	1
CCOC(=O)N/N=C1\CCc2ccccc21	0	4	1	0	3	15*	8	0
COc1cccc(NC(=O)Nc2nc3ncccn3c2-c2ccc(C)cc2)c1	0	0	0	·	-8	14*	6	0
OC[C@@H]1CC[C@@H]2O[C@H](CCc3ccc(-c4ccc(F)cc4)cc3)[C@@H](n3cc(C4CC4)nn3)C[C@@H]2O1	-2	-1	-1	·	-4	-2	·	·
NS(=O)(=O)c1ccc(N=Nc2c(O)c(C(=O)O)cc3ccccc23)cc1	-1	1	-1	0	2	-3	·	·
CC(=O)Nc1ccc(C(=O)NNC(=O)c2cccs2)cc1	-1	0	0	0	10	-1	·	·
O=C(Nc1ccc2c(c1)CCC2)c1cnccn1	0	3	4.4*	3	-1	17*	15*	1
CC(=O)N1CCc2cc(N=NC3=C(O)CCCC3=O)ccc21	-1	4	2	4	5	15*	16*	0
CCCCOc1ccc(-c2nc(-c3cccnc3)no2)cc1	-1	0	1	1	-9	6	·	·
O=C(NCCc1ccccc1)c1c(F)cccc1F	0	3	3.9*	1	0	14*	12*	1
Cc1csc(NC(=O)CSc2nsc(SCC(=O)Nc3nc(C)cs3)c2C#N)n1	0	4	3	2	-3	18*	15*	1
O=C(NCc1ccco1)c1cc(-c2cccs2)on1	-1	3	1	3	2	23*	22*	0
O=C1c2ccccc2C(=O)N1CCN1CCCCC1	0	0	-1	0	3	0	·	·
CCC(N=c1cc(-c2ccc(OC)cc2)oc2ccc(C)cc12)C(=O)O (stereo not drawn)	0	4	3.9*	0	-3	14*	13*	0
CCc1ccc(NC(=O)CSc2ccccn2)cc1	-1	3	1	2	1	14*	6	0
O=C(CSc1nnc(NC(=O)c2ccccc2Cl)s1)Nc1ccc2c(c1)oc1ccccc12	0	4	2	·	1	14*	11*	0
NC(=Nc1ccc(Br)cc1)c1ccccc1	-1	2	1	2	-5	3	·	·
CN1OC[C@@H]2CN(C(=S)Nc3cc(C(F)(F)F)cc(C(F)(F)F)c3)[C@H](c3ccccc3Br)C[C@@H]21	-1	1	-2	·	8	-2	·	·
COc1ccc(-c2cc(C(=O)NN=Cc3ccc(C)s3)[nH]n2)cc1	-1	0	-2	·	-5	5	·	·
COc1ccc(Cn2c(/C=C/c3ccccc3)nc3ccccc32)cc1	1	6.4*	3.8*	2	3	18*	20*	1
COC(=O)CCc1sc(Nc2ccccc2)nc1-c1ccc(OC)cc1	0	3	2	2	-2	14*	13*	0
SMILES	ssDAF-12 act	hcDAF-12 act	DAX1 inh-1	DAX1 inh-2	Rev-erbA mod	hgDAF-12 ag	hgDAF12 conf	LXR ag 2
CCn1c(C)nc2cc(C(=O)N/N=C/c3ccccc3C)ccc21	0	3	3	1	1	14*	14*	1
COC(=O)C1CN(Cc2ccc(F)cc2)CCS(=O)(=O)N1Cc1cn(Cc2ccccc2)nn1 (stereo not drawn)	-1	-1	-1	·	1	3	·	·
COC(=O)[C@H]1C[C@@]2(n3ccc4ccccc43)c3ccccc3N(S(=O)(=O)c3ccccc3)[C@H]2N1	0	3	-1	·	1	1	·	·
O=C(Nc1ccc2ccccc2c1)C1CC2CCC1C2 (stereo not drawn)	0	3	·	·	-1	15*	12*	1
COc1cccc(C(=O)NC(=O)Nc2cc(C)[nH]n2)c1	0	4	3	8.1*	2	15*	14*	1
O=C(NCc1ccco1)O[C@@H]1CC[C@@]23CCCN2C(=O)CCC[C@H]3C1	-1	-1	·	·	4	0	·	·
COCCCNC(=O)[C@@H](Cc1ccccc1)NC(=O)[C@H]1O[C@@H](n2ccc(=O)[nH]c2=O)[C@H](O)[C@@H]1O	-2	1	1	·	0	-2	·	·
Nc1nccc(-c2cc(-c3ccc(Cl)cc3Cl)no2)n1	1.9*	5.7*	2	10*	-3	15*	20*	1
COc1ccc(C(=O)OCCCN(C)C2CN(Cc3cn(Cc4ccccc4C(F)(F)F)nn3)S(=O)(=O)C2)cc1OC (stereo not drawn)	-2	-2	-2	·	0	-3	·	·
CCn1c(COc2ccc(C)cc2)nnc1SCC(=O)Nc1ccccc1-c1ccccc1	-2	-2	-2	·	-1	-3	·	·
CN1CCC(=NNC(=O)C(=O)Nc2ccccc2F)CC1	-2	-1	0	3	9	24*	2	0
Cc1ccc(Nc2nc(C)cc(C)c2C#N)c(C)c1	-1	1	0	0	-9	4	·	·

Compound activity deposited in PubChem by several laboratories.
